Test results published in the supplement of paper PMC8728848.
About 410 targets per protein were measured; listed, in parts, are those with the strongest signals and a random draw of the rest.

Legend:
Experiment in all cases: glycan array binding signal (z-score within array); higher = stronger binding
Conditions in all cases: glycan notation: IUPAC condensed, linker removed
[1] = target: GlcNAc(b1-2)[GlcNAc(b1-6)]Man(a1-6)[GlcNAc(b1-2)Man(a1-3)]Man(b1-4)GlcNAc(b1-4)[Fuc(a1-6)]GlcNAc
Outline: (§1)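 Glycan array data were curated from 3228 arrays in the Consortium for Functional Glycomics database and kept only where the protein sequence was available. Glycan names were converted to IUPAC-condensed notation, and columns mapping to the same glycan were averaged. The binding signal is a within-array Z-score, averaged across arrays of the same protein sequence at different concentrations or buffers and across linkers. Negative Z-scores can be read as non-binding.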

[2] = target: GlcNAc(b1-2)[GlcNAc(b1-6)]Man(a1-6)[GlcNAc(b1-4)][GlcNAc(b1-2)Man(a1-3)]Man(b1-4)GlcNAc(b1-4)GlcNAc
Outline: as §1

[3] = target: GlcNAc(b1-4)[GlcNAc(b1-6)]GalNAc
Outline: as §1

GlcNAc(b1-6)GalNAc = target: GlcNAc(b1-6)GalNAc
Outline: as §1

[4] = target: GlcNAc6S(b1-3)Gal(b1-4)GlcNAc
Outline: as §1

[5] = target: Man(a1-2)Man(a1-2)Man(a1-6)[Man(a1-3)]Man
Outline: as §1

[6] = target: Man(a1-2)Man(a1-6)[Man(a1-3)]Man(a1-6)[Man(a1-2)Man(a1-2)Man(a1-3)]Man
Outline: as §1

[7] = target: Man(a1-3)[Man(a1-6)]Man(a1-6)[Man(a1-3)]Man(b1-4)GlcNAc(b1-4)GlcNAc
Outline: as §1

[8] = target: Neu5Ac(a2-3)Gal(b1-3)GlcNAc(b1-6)GalNAc
Outline: as §1

[9] = target: Neu5Ac(a2-3)Gal(b1-3)[GlcNAc(b1-6)]GalNAc
Outline: as §1

[10] = target: Neu5Ac(a2-3)Gal(b1-4)GlcNAc(b1-3)Gal(b1-4)[Fuc(a1-3)]GlcNAc
Outline: as §1

[11] = target: Neu5Ac(a2-3)Gal(b1-4)[Fuc(a1-3)]GlcNAc(b1-3)Gal
Outline: as §1

[12] = target: Neu5Ac(a2-3)Gal6S(b1-4)[Fuc(a1-3)]GlcNAc
Outline: as §1

[13] = target: Neu5Ac(a2-6)Gal(b1-4)GlcNAc(b1-2)Man(a1-3)Man(b1-4)GlcNAc(b1-4)GlcNAc
Outline: as §1

[14] = target: Neu5Ac(a2-6)Gal(b1-4)GlcNAc(b1-6)GalNAc
Outline: as §1

[15] = target: Neu5Ac(a2-8)Neu5Ac(a2-8)Neu5Ac
Outline: as §1

Neu5Gc(a2-6)GalNAc = target: Neu5Gc(a2-6)GalNAc
Outline: as §1

B1: AT1G73650(15) (Arabidopsis thaliana), F4HRY1 (protein)
chain: MGTVLDSHFLALTAIVTVIYQFIFFVITALFKFDQVTDFAGSTNFVILAVLTLVLKASWHFRQIVLTLLVVVWGLRLGIFLLMETRILQWGEDRRFDEQRGNIVRLIIFWTLQAVWVWTVSLPLTLVNASDGGGSLKPADVIGWTMETWVFGFLIEAAADQQKLSFKNSPENRGKWCDVGVWKYSRHPNYFGEMETLLWWGIFVAASPVLEGAEYLVIFGPLFLTLLLLFVSGIPLLEASADKKHGNSGAYRSYKKTTSPLILFPRGVYGNLPGWFKTVFLFEFPFYSRNLPQEGRLQNSKEKEVKDD
B1 was tested, and the “glycan array binding signal (z-score)” value [1] was 0.047, the “glycan array binding signal (z-score)” value [2] was -0.322 and the “glycan array binding signal (z-score)” value [3] was -0.41. The “glycan array binding signal (z-score)” value (GlcNAc(b1-6)GalNAc) was -0.154, the “glycan array binding signal (z-score)” value [4] was -0.641 and the “glycan array binding signal (z-score)” value [5] was -0.361. For the same binder, the “glycan array binding signal (z-score)” value [6] was -0.508, the “glycan array binding signal (z-score)” value [7] was -0.566 and the “glycan array binding signal (z-score)” value [8] was 3.42. For the same binder, the “glycan array binding signal (z-score)” value [9] was -0.402, the “glycan array binding signal (z-score)” value [10] was 1.23 and the “glycan array binding signal (z-score)” value [11] was -0.714. The “glycan array binding signal (z-score)” value [12] was -0.428, the “glycan array binding signal (z-score)” value [13] was -0.274 and the “glycan array binding signal (z-score)” value [14] was 7.33. For the same binder, the “glycan array binding signal (z-score)” value [15] was 2.92 and the “glycan array binding signal (z-score)” value (Neu5Gc(a2-6)GalNAc) was 3.69.
